According to PubChem BioAssay AID1224856 (National Center for Advancing Translational Sciences (NCATS), 2016):
Records with an inconclusive call do not appear. A number with no mark means an inactive call. The source made the active and inactive calls. Calls follow the shape of the dose curve; as a rule, active = well fitted curve in the direction sought with a large enough effect; inconclusive = small, poorly fitted or top-dose-only effect, or another doubt; inactive = no such curve, though single readings can be large or run the other way.

Assay: Cell viability assay for measurement of the protective activity of small molecules against cell death caused by Zika virus infection in human astrocytes
Settings: human astrocytes ZIKV-induced death, ATP luminescence, 72 h; series mostly up to 46.1 µM; protection from virus-induced death: at the top concentration
Text: National Center for Advancing Translational Sciences [NCATS] Johns Hopkins University School of Medicine Florida State University Assay Overview: Zika virus infection causes cell death in certain cell types including human neural progenitor cells (hNPCs), astrocytes, and astrocytoma cell line (SNB-19). This cell viability assay measures the ATP content (level) in human astrocytes using a luminescence readout that is proportional to viable cell numbers. Decrease in the luminescence signal after Zika virus infection indicates the cell death caused by Zika virus. Small molecule inhibitors […] the decreased luminescence signal after Zika virus infection, indicating the protective effect of that small molecule on the cell death caused by Zika virus infection. This observed protective effect of small molecules against Zika virus induced cell death may result from inhibition of virus replication or cellular response to the virus infection.
Assay Protocol Summary: The medium for astrocytes contains AM basal medium (ScienCell, Cat.# 1801), AGS (ScienCell, Cat.# 1801), 10% FBS, and 1% Pen/Strep. The ATP content assay kit (PerkinElmer, Cat.# 6016731) was used to determine cell viability. The reagent was reconstituted and prepared as described by the manufacturer. Cells were seeded in 384- or 1536-well assay plates and cultured at 37 C with 5% CO2 for 16 to 20 hours. The typical cell seeding density in the 1536-well plate assay is 350 cells/well in 3 ul medium for astrocytes in the tissue cultured treated/PDL coated plates. Compounds were added to cells and incubated for one hour before addition of ZIKV solution to cells (2 FFU/cell). After incubation at 37 C with 5% CO2 for 72 hours, the reagent mixture of the ATP content assay kit was added to each well, followed by incubation at room temperature for 10 minutes. The luminescence intensity of the assay plates was measured using a ViewLux plate reader (PerkinElmer). […] The percentage inhibitions of the decreased cell viability by small molecule inhibitors were then calculated.

SMILES | protection from virus-induced death | Potency
Cc1cccc(/C=C/c2ccccc2)n1 | 8.77% | 
O=S(=O)(O)CCSSCCS(=O)(=O)O | 4.4% | 
Nc1c(S(=O)(=O)O)cc(Nc2ccc(Nc3nc(Cl)nc(Nc4ccc(S(=O)(=O)O)cc4)n3)c(S(=O)(=O)O)c2)c2c1C(=O)c1ccccc1C2=O | 4.07% | 
O=c1cc(-c2ccccc2)oc2cc(O)cc(O)c12 | 0.394% | 
CCC(C(=O)O)c1ccc(N2Cc3ccccc3C2=O)cc1 (stereo not given) | -4.84% | 
CCN1CCC(n2cc(CNc3cc(Cl)c4ncc(C#N)c(Nc5ccc(F)c(Cl)c5)c4c3)nn2)CC1 | 2.87% | 
Cc1cc(O)c2ccccc2c1O | -10.4% | 
CN(C)c1ccc(C(=C2C=CC(=[N+](C)C)C=C2)c2ccccc2)cc1 | -10.5% | 
N#C/C(=C\c1ccc(O)c(O)c1)C(=O)Nc1ccccc1 | 8.43% | 
COc1ccc(-c2cc(=S)ss2)cc1 | 3.7% | 
COc1cccc2c1C(=O)c1c(O)c3c(c(O)c1C2=O)C[C@@](O)(C(=O)CO)CC3OC1CC(N2CCOC(OC)C2)C(O)C(C)O1 (stereo not given in full) |  | 436 nM (active)
C=CCCCCCCCCC(=O)O | 3.75% | 
COc1ccc(CC2=NN3C([C@@H](CCc4ccccc4)[C@@H](C)O)=NC(C)C3C(=O)N2)cc1OC (stereo not given in full) | -2.71% | 
CC(C)c1ccc2oc3nc(N)c(C(=O)O)cc3c(=O)c2c1 | -9.76% | 
O=C(O)CCC(=O)c1ccc(-c2ccccc2)cc1 | -0.858% | 
COc1cccc2c1C(=O)c1c(O)c3c(c(O)c1C2=O)C[C@@](O)(C(=O)CO)C[C@@H]3O[C@H]1C[C@H](N)[C@H](O[C@@H]2CCCCO2)[C@H](C)O1 | -3.67% | 
O=C(O)[C@@H](c1ccc(OCc2ccc3ccccc3n2)cc1)C1CCCC1 | -1.24% | 
CC(=Cc1ccccc1)C=C1SC(=S)N(CC(=O)O)C1=O | -4.2% | 
CCCSc1ccc2nc(NC(=O)OC)[nH]c2c1 | 22.8% | 
CC1(C)OC2=C(C(=O)c3ccccc3C2=O)[C@H](NCc2ccccc2)[C@H]1O | -10.5% [at 88.3 µM] | 

SMILES | protection from virus-induced death | Potency
O=c1c2ccccc2nc2n1CCc1c-2[nH]c2ccccc12 | 17% | 
C[C@@H](N)c1ccc(C(=O)Nc2ccnc3[nH]ccc23)cc1 | 6.59% | 
CCN(CC)c1ccc(C(=C2C=CC(=[N+](CC)CC)C=C2)c2cc(S(=O)(=O)O)ccc2S(=O)(=O)[O-])cc1 | -6.8% | 
COc1ccc(NC(=O)/C=C/c2ccc(Cl)cc2)cc1 | 7.03% | 
CS(=O)(=O)c1ccc(-c2cn3ccccc3n2)cc1 | -6.51% | 
O=C(O)c1ccccc1Nc1cccc(C(F)(F)F)c1 | -4.67% | 
Cc1c(N)c(=O)n(-c2ccccc2)n1C | 1.04% | 
O=S(=O)(O)c1ccc2nc(-c3ccccc3)[nH]c2c1 | -6.93% | 
NC(N)=NN=C(/C=C/c1ccc([N+](=O)[O-])o1)/C=C/c1ccc([N+](=O)[O-])o1 | -9.16% | 
C[C@H](NC(=O)C(=O)Nc1ccccc1C(C)(C)C)C(=O)N[C@@H](CC(=O)O)C(=O)COc1c(F)c(F)cc(F)c1F |  | 3880 nM (active)
N#CC1(c2ccc(NC(=O)c3cccnc3NCc3ccncc3)cc2)CCCC1 | 5.4% | 
O=c1oc2cc(O)ccc2s1 | 6.44% | 
O=C(O)Cc1ccc(-c2ccccc2)cc1 | 1.03% | 
CC(=C(CCOC(=O)C(C)C)SSC(CCOC(=O)C(C)C)=C(C)N(C=O)Cc1cnc(C)nc1N)N(C=O)Cc1cnc(C)nc1N | -5.9% | 
Cc1nc(N)sc1-c1ccnc(Nc2ccc(N3CCOCC3)cc2)n1 | 1.74% | 
CC(=O)OC(C)OC(=O)C(C)c1ccc(-c2ccccc2)c(F)c1 (stereo not given) | 3.37% | 
Cc1c(NC(=O)c2ccc(C(C)(C)C)cc2)cccc1-c1cn(C)c(=O)c(Nc2ccc(C(=O)N3CCOCC3)cc2)n1 | 1.63% | 
O=C(O)c1cc([N+](=O)[O-])ccc1NCCCc1ccccc1 | -1.03% | 
CCCCCCCCCCCC(=O)[O][Sn]([CH2]CCC)([CH2]CCC)[O]C(=O)CCCCCCCCCCC | -3.89% | 
c1ccc(CCNc2nc(-c3ccccc3)cs2)cc1 | -4.1% | 
